Screens deposited in PubChem by National Center for Advancing Translational Sciences (NCATS).
This is a sample that favours compounds with a hit; in the whole collection about 19% have one here.
Shiga inhibitor: blocks Shiga toxin action in Vero cells | AID 2315 | hit rate 9.2% among 290,000 | inhibition, % at 38.7 µM | Vero cells, Shiga toxin protein synthesis inhibition reporter; in the data active = inhibition mostly above about 28%, no sharp cut-off; inactive = mostly below about 43%; also: 0% is about no effect
Cycloheximide cs: counter-screen for Shiga toxin inhibitors: cycloheximide protein synthesis inhibition | cell reporter, cycloheximide protein synthesis inhibition counterscreen | max response, % | hit rate 12% among 300,000 | AID 2314; in the data active = max response mostly above about 13%, no sharp cut-off; inactive = mostly below about 14%; also: read at 38.3 µM for the half of the compounds with a filed dose; 0% is about no effect
Pf growth 48h: inhibits P. falciparum growth in the first generation, 48 h | Potency, µM (doses to about 28.7 µM), for inactives: top-dose activity change, negative = inhibition, hits mostly inhibitors | AID 504832 | P. falciparum luciferase growth in erythrocytes, 48 h | hit rate 5.9% among 310,000; also: potency is read from the fitted curve at half-maximal effect; % is scaled to controls: 0 for no effect and ±100 for the full control effect
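Parasite viability was followed by luminescence of a genomically integrated firefly luciferase. Cultures held 0.1% parasitemia at 2% hematocrit (final), incubated under 5% CO2 at 37 C.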
Pf growth 96h: P. falciparum growth inhibition at 96 hour, primary screen for plastid delayed-death inhibitors. P. falciparum luciferase reporter growth, 96 h. hit rate 6.9% among 320,000. Potency, µM (top dose mostly 28.7 µM), without a hit: top-dose activity change, negative = inhibition, actives largely listed as inhibitors. AID 504834; also: potency is read from the fitted curve at half-maximal effect; % is scaled to controls: 0 for no effect and ±100 for the full control effect
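Two parasite generations (96 h, 37 C, 5% CO2) of compound exposure in infected erythrocytes (0.05% parasitemia, 2% hematocrit). Luciferase-reporter P. falciparum; decreased luminescence indicates inhibited growth, aimed at apicoplast-acting delayed death.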
MARV entry inh: Marburg virus entry inhibition; hit rate 1.8% among 300,000; AID 540276; Potency, µM (titrated, usually from 37.8 µM), for inactives: top-dose activity change, negative = inhibition, usual class: inhibitors; Marburg virus pseudotyped entry inhibition, cell reporter; calls by dose curve; tested in HEK293 cells; also: potency is read from the fitted curve at half-maximal effect; % is scaled to controls: 0 for no effect and ±100 for the full control effect
LASV entry inh: blocks Lassa virus binding to or entry into cells | AID 540256 | Potency, µM (titrated, usually from 37.9 µM), for inactives: top-dose activity change, negative = inhibition, usual class: inhibitors | hit rate 1.2% among 300,000 | Lassa virus pseudotype entry inhibition, cell reporter; calls by dose curve; tested in HEK293 cells; also: potency is read from the fitted curve at half-maximal effect; % is scaled to controls: 0 for no effect and ±100 for the full control effect; nearly all actives have a fitted effect of over 50% in size
* = called active by the depositor; ? = inconclusive; . = not tested or not shown; [ ] = another dose, or the depositor's remark. Unless noted, calls follow the shape of the dose curve; as a rule, active = well fitted inhibition curve with a large enough effect; inconclusive = small, poorly fitted or top-dose-only effect, or another doubt; inactive = no such curve, though single readings can be large or run the other way.

SMILES	Shiga inhibitor	Cycloheximide cs	Pf growth 48h	Pf growth 96h	MARV entry inh	LASV entry inh
N#Cc1nc(COc2ccccc2)oc1N1CCC(Cc2ccccc2)CC1	-14.3	-3.7	9.28µM*	-1.3%	?	?
O=[N+]([O-])c1ccc(O)c(/C=N/Nc2nc3ccccc3[nH]2)c1	8.8	19.4*	2.33µM*	75.7%	2.82µM*	3.55µM*
COc1ccc(NC(=O)C2COc3ccccc3C2)cc1Cl (configuration not stated)	.	.	.	.	.	4.5%[46.1 µM]
CCOC(=O)CC(=O)CSc1nc2cc(C)ccc2cc1C	25.2	5.4	?	13.1µM*	8.9%	4.5%
COc1ccc(Nc2cc(C)c3ccccc3n2)cc1	103.3*	41.5*	5.5%	-17.0%	?	-10.2%[46.1 µM]
CCC1=[N+](CC(=O)c2ccc(C)cc2)CCn2c(C)ccc21	13.1	22.6*	3.29µM*	?	-2.3%	-0.2%
CCOc1ccc(N(CC(=O)Nc2ccccc2CC)S(=O)(=O)c2c(C)noc2C)cc1	.	.	.	.	?	-22.1%[46.1 µM]
O=C(C#Cc1ccccc1)Nc1cccc(F)c1	127.9*	59.6*	?	378.7%	?	11.2µM*
CN(C(=O)CSc1nnc(NC2CCCCC2)s1)C1CCS(=O)(=O)C1 (configuration not stated)	-3.4	-2.9	-10.9%	-0.3%	5.2%	11.6%
C1CCc2c(nnc3c2-c2nonc2CC3)C1	20.5	-1.2	9.2%	2.08µM*	26.2%	20.7%
O=C(c1ccccc1-c1ncc[nH]1)N1CCc2c([nH]c3ccccc23)C1c1ccccn1 (configuration not stated)	-7.9	-2.7	11.7µM*	16.3%	-16.1%[46.1 µM]	?
COc1ccc([N+](=O)[O-])cc1NC(=O)CCCOc1ccccc1	15.2	-2.9	-20.9%	39.2%	-30.2%	-0.1%
O=C(Nc1nnc(C2=COCCO2)o1)c1ccc(Cl)cc1	-10.4	0.9	1.1%	?	3.9%	-25.0%
O=C(O)Cc1csc(NC(=O)CSc2cccc(C(=O)O)n2)n1	-3.2	-2.0	-0.7%	6.2%	4.7%[46.1 µM]	-9.8%[46.1 µM]
CC1CCCCN1C(=O)COc1ccccc1F (configuration not stated)	4.8	-3.8	30.1%	-2.6%	0.9%[46.1 µM]	20.4%
O=C(Nc1scc(-c2ccc(Br)cc2)c1C(=O)O)c1ccccc1F	.	.	.	.	3.16µM*	?
COc1ccc(OC)c(NC(=O)c2cnn(-c3ccccc3)c2C)c1	27.4	8.3	?	?	-23.0%[46.1 µM]	-4.6%[46.1 µM]
CCS(=O)(=O)Nc1cccc(C2=NN(S(=O)(=O)CC)C(c3ccccc3)C2)c1 (configuration not stated)	1.8	1.4	?	10.1%	.	.
Cc1ccc(CN(C)C(=O)c2cccc(S(=O)(=O)N3CCN(Cc4ccccc4)CC3)c2)o1	.	.	1.3%	?	?	?
CCC(=O)Nc1ccc(Br)cn1	-5.5	10.7	6.7%	6.5%	-17.5%[46.1 µM]	?
Clc1ccc(OCc2nc(-c3ccccn3)no2)c(Br)c1	66.1*	41.8*	190.3%	38.6%	?	9.2µM*
Cc1cccc(/N=C/c2nc(-c3ccccc3Br)oc2O)n1	31.6	20.9*	?	?	.	.
COc1cccc(NC(=O)N2CCCC2C(=O)Nc2ccc3c(c2)OCCO3)c1 (configuration not stated)	-3.2	8.4	-2.2%	12.2%	.	.
O=C(NCc1ccccc1Cl)C1CCC(=O)N1Cc1ccc(F)cc1 (configuration not stated)	-1.6	1.1	33.8%	14.5%	.	.
Cc1ccc(-n2nnc(-c3cc4ccccc4n3C)n2)cc1	33.0*	27.1*	227.3%	?	.	.
SMILES	Shiga inhibitor	Cycloheximide cs	Pf growth 48h	Pf growth 96h	MARV entry inh	LASV entry inh
CCOc1ccccc1C(=O)N[C@H](C(=O)NCc1ccccc1)C(C)C	15.6	-0.7	-26.7%	-3.1%	0.9%[46.1 µM]	9.9%
COc1cccc(C=C2SC(=S)NC2=O)c1	.	.	.	.	0.8%	-0.2%[46.1 µM]
Cc1ccc(CNC(=O)CCc2cn(C)c3ccccc23)cc1	-1.2	-3.0	16.8%	13.1µM*	?	?
N/C(=N\OC(=O)c1ccc(Cl)cc1)c1cccnc1	174.8*	42.5*	56.4%	.	21.5%	?
Cc1cc(N2CCN(C)CC2)nc2ccc(NC(=O)CCC(=O)NCCc3ccc(Cl)cc3)cc12	-13.3	1.2	11.7µM*	10.8%	-2.6%[46.1 µM]	1.6%[46.1 µM]
CCOC(=O)c1c(C)n(C)c2ccc(OC)c(NC(=O)CN3CCN(C4CCCCC4)CC3)c12	-18.3	9.7	?	.	?	-8.3%
Cc1cc(C)cc(NC(=O)Nc2ccc3ccccc3n2)c1	10.5	-1.7	17.6%	34.3%	-2.9%[46.1 µM]	13.5%
CCCc1nnc(-c2cc(OC)c(OC)c(OC)c2)o1	-0.3	-1.5	34.8%	0.0%	?	-3.4%
CCOC(=O)c1ccc(NC(=O)c2nn(CC)cc2Br)cc1	52.8*	35.4*	-15.6%	33.5%	-18.2%	?
Cc1ccc(Cl)cc1N1CCN(C(=O)C2CCN(S(=O)(=O)c3c(C)nn(C)c3C)CC2)CC1	-4.6	12.7	8.28µM*	.	?	?
Cc1nn(-c2ccccc2)c(=O)c2ccccc12	17.6	14.1	12.3%	?	9.2%[46.1 µM]	-16.3%
Cc1ccccc1C(=O)NNC(=O)C(=O)N1CCCCC1	-10.1	-0.9	18.6%	?	-5.6%	3.5%
CCn1cc(C(=O)NC(=S)Nc2ccccc2Br)cn1	41.0*	22.8*	87.6%	43.6%	.	.
COC(=O)C=C1CCC2C3CCC4=CC(=O)C(Br)CC4(C)C3C(=O)CC12C (configuration not stated)	.	.	.	.	11.2µM*	?
N/C(=N\OC(=O)c1cccs1)c1cccnc1	42.8*	39.9*	39.4%	-14.9%	?	5.4%
O=C(N/N=C\c1ccc(F)cc1)c1csnn1	106.4*	44.1*	50.1%	67.0%	-4.1%	?
COc1ccc(-c2cc(C(=O)N3CCCC3)no2)cc1	73.7*	25.0*	45.5%	-0.1%	?	?
Nc1ccccc1SCc1ccccc1	89.1*	72.2*	28.2%	24.1%	-4.6%	13.9%
Oc1ccc(N=Nc2cccc(C(F)(F)F)c2)cc1C=Nc1ccc(N2CCOCC2)cc1	-14.1	-1.5	?	3.29µM*	1.9%	-15.5%
CN(C)S(=O)(=O)N1CCC(Oc2ccc(C(=O)NCC(C)(C)CO)cc2)CC1	5.5	11.1	-17.0%	1.65µM*	-18.9%[46.1 µM]	0.6%
CCSS(=O)(=O)c1cccc2cccnc12	11.2	1.1	1.2%	24.3%	-19.0%[46.1 µM]	-44.1%
CCOc1ccc(/C=C/C(=O)Oc2ccc(OC)cc2)cc1	-12.1	-3.6	?	?	8.8%	11.9%
Cc1c2c(nc3ccccc13)CCC(C(C)(C)C)C2 (configuration not stated)	61.5*	25.6*	-17.0%	36.7%[5.75 µM]	-13.6%[46.1 µM]	14.2%
CN=C1N[C@H](c2ccccc2)N(c2ccccc2)S1	28.0	26.6*	.	.	.	.
O=C(N/N=C/c1ccc(O)cc1)c1cncc(Br)c1	20.8	10.8	5.2%	?	38.7%	-25.0%
Cc1ccc(C)c2[nH]c(=O)c(CN(CC3CCCO3)C(=S)NCc3ccco3)cc12 (configuration not stated)	-4.1	-3.3	?	?	?	-24.1%[46.1 µM]
